Among the data in PubChem BioAssay AID504550 (Sanford-Burnham Center for Chemical Genomics, 2011) are activation values, retold here.

The structures appear in SMILES notation. Some of the results follow. Activity calls are given as the source filed them.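 How the source made its calls: active means mean activation at 20 µM of at least 40%; inactive means the rest.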

For the test, the target named is Neurotensin receptor type 1 (Homo sapiens) (UniProt P30989). The test is described as follows: beta-arrestin-GFP spots via human NTR1 – imaging, U2OS cells, single concentration, confirmation (AID 504550).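 Further: 0% = DMSO without peptide and 100% = 100 nM NTR1 peptide.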 Conditions: NTR1-U2OS beta-arrestin-GFP translocation imaging; at 20 µM; active compounds read high.
Neurotensin receptor type 1 (Homo sapiens), sequence (P30989 whole entry, looked up): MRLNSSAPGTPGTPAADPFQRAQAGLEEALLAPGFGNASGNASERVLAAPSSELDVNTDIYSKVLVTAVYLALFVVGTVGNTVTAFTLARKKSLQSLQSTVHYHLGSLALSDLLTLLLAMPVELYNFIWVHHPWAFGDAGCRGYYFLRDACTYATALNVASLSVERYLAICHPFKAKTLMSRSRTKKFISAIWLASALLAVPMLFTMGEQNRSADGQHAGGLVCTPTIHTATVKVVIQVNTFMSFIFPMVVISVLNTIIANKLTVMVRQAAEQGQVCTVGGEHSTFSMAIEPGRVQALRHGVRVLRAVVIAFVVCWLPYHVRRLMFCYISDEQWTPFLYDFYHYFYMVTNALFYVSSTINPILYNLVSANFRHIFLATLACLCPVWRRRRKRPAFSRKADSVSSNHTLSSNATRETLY

On to `Cc1cccc(N2C(=O)NC(=O)/C(=C\c3cnn(-c4ccccc4)c3)C2=O)c1`, for which the activation was 47.1% (active).
Take `O=C1NC(=O)N(CCc2ccc(F)cc2)C(=O)/C1=C/C=C/c1ccccc1`: the activation was 43.1% (active).
